Molecules are shown by their SMILES. This is part of a sample that, as a whole, favours compounds with a hit. Of some 83,000 tested, about 20% had one in any assay.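 Note: values are percent growth. 100 is the growth of untreated cells, values between 100 and 0 indicate rising inhibition; between -100 and 0 indicates cell death.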 A number with no mark means an inactive call. The source made the active and inactive calls.

The text below walks through data of PubChem BioAssay (NCI).

This experiment relates to PC-3 prostate. Description: NCI-60 one-dose screen, 48 h (100 = growth as untreated, 0 = no growth, -100 = all killed). Conditions: 10 µM unless noted. The protocol:
Growth inhibition of the PC-3 human tumor cell line is measured as a screen for anti-cancer activity. Cells are grown in 96 well plates and exposed to the test compound for 48 hours. Compounds are tested at a single concentration, which is 10^-5 M for most compounds. The reported endpoint is percent growth (GI% or GIPRCNT), where numbers from 0 - 100% represent growth inhibition, and numbers from -100% - 0 represent cell death. For example, a value of 40 represents 60% growth inhibition. A value of 0 means no net growth occurred over the course of the experiment. A value of -40 indicates 40% of cells at the beginning of the experiment died by the end of the experiment. A value of -100 means all cells are dead at the end of the experiment.
NCI-60 Human Tumor Cell Lines Screen was performed using the standard one-dose NCI protocol, which is described in more detail at https://dtp.cancer.gov/discovery_development/nci-60/default.htm.
Compounds with GIPRCNT values below 10 were considered active. Activity score was based on GIPRCNT using the following formula: […]
Score is 0 for GIPRCNT values of 100 or above, 50 for GIPRCNT values of 0, and 100 for GIPRCNT values of -100.
With `CC1(C)CC[C@]2(C(=O)O)CC[C@]3(C)C(=CC[C@@H]4[C@@]5(C)C/C(=C/c6ccco6)C(=O)C(C)(C)[C@@H]5CC[C@]43C)[C@@H]2C1`, the growth is -16% [100 µM] (active).

Consider `COc1cc2c(cc1OC(C)=O)C(=O)CCCC2`, for which the growth was 87.5%. For `CCOC(=O)C(C(C)=O)c1nc2sc3cc(Cl)c(Cl)cc3n2c(=O)c1C#N` (stereo not given), the growth is 83.9%.

In the case of `C[n+]1cccc(NC(=O)c2ccc3ccc4ccc(C(=O)Nc5ccc[n+](C)c5)nc4c3n2)c1`, the growth is 55.3%. Consider `CS(=O)(=O)c1cccnn1`, for which the growth was 95.6%. With `O=C(O)CSCc1nnc2n(Cc3ccccc3)c(=O)c3c4c(sc3n12)CCCC4`, the growth was 101%. To `CN(C)C(=S)Sc1ccc([N+](=O)[O-])cc1[N+](=O)[O-]` belongs 28.1%; to `C#C[C@]1(O)CC[C@H]2[C@@H]3CC=C4c5nc(N)sc5CC[C@]4(C)[C@H]3CC[C@@]21C`, 47.5%. With `C=C(CC(=O)OC)C(C)=O`, the growth was 109%. Regarding `CC1Cc2c(ncnc2-n2cnc3ccccc32)N(C)c2ccccc21` (stereo not given), the growth was 25.6%. As to `CC1(C)OC2[C@@H](CNC(=O)NC(=O)NC(=O)CI)O[C@@H](n3cnc4c(NC(=O)Nc5ccccc5)ncnc43)[C@H]2O1` (stereo not given in full), the growth is 68.3%. Regarding `N#C/C(C(=O)c1ccccc1)=C1/C(=O)Nc2ccc(F)cc21`, the growth was 93.3%. As for `O=C(O)c1cc([N+](=O)[O-])ccc1Br`, the growth is 100%. On to `CCOC(=O)c1sc2nc(-c3cc(OC)c(OC)c(OC)c3)nc(N3CCOCC3)c2c1C`, for which the growth is 14.2%. On to `CC(=O)Nc1ccc2nc3ccc(NC(C)=O)cc3[n+](-c3ccccc3)c2c1`, for which the growth is 104%. Turning to `Cc1cc(N2CCCCCC2)nc(N2CCN(CC(=O)Nc3ccc4c(ccn4Cc4ccccc4)c3)CC2)n1`, the growth is 29%.

On to `O=C(CSc1nccc(Nc2ccc(S(=O)(=O)Nc3ccccn3)cc2)n1)c1ccc(Cl)cc1`, for which the growth was 84.3%. Consider `Cc1ccc(-c2cn(C/C=C3\C=CN(S(=O)(=O)c4ccccc4)CC3)nn2)cc1`, for which the growth is 97.1%. `Cn1c(=O)c(C#N)c(-c2ccco2)n2c(S(=O)(=O)Cc3ccccc3)nnc12`: the growth was 112%. On to `CCN(CCO)CCC(=O)c1ccc([N+](=O)[O-])cc1`, for which the growth was 103%.

Consider `COc1c(C(C)=O)c(OCCCCOc2c(C(C)=O)c(OC)c3ccoc3c2OC)c(OC)c2occc12`, for which the growth was 55.2%. Regarding `CC(C)CCNCC(C)(C)O`, the growth was 98.6%. To `O=C1COCCN1c1ccc(Nc2nc(Cl)nc(N3CCOCC3)n2)cc1` belongs 96.8%; to `CCN1c2ccccc2C(Cl)(c2ccc(N(C)C)cc2)c2ccccc21`, 25.6%; to `CCOC(=O)n1cc(C2=C(c3ccc(OC)c(OC)c3)COC2=O)c2ccccc21`, 12%. As for `O=C(Nc1ccccc1)Nc1ccc(C(=O)/C=C/c2ccc(N3CCCC3)cc2)cc1`, the growth was 59.9%. As for `CC(=O)O.CC(=O)O.O.[Fe]`, the growth is 93.4%. Turning to `Cc1ccccc1-n1nnc(C(=O)Nc2nc3ccc(F)cc3s2)c1C`, the growth was 47.5%. In the case of `CN(C)c1cc(NN=C(c2ccc(O)cc2)c2ccc(O)cc2)c([N+](=O)[O-])cc1[N+](=O)[O-]`, the growth was 87.8%. For the molecule `Cc1nc(-c2ccccc2)sc1CC#N`, the growth is 108%.

As to `CSc1nc(=S)c2nc(SC)n(-c3ccccc3)c2[nH]1`, the growth was 82.3%. As for `CCNC(=O)N1CCc2c(Cl)c3c(c(OC)c2[C@@H]1[C@H]1OCc2c1ccc(OC)c2OC)OCCO3`, the growth was 20.8%. For `CCN(CC)c1ccc2cc(C(Nc3ccc(Br)c(C(F)(F)F)c3)c3nnnn3C(C)(C)C)c(=O)oc2c1` (stereo not given), the growth is 79.7%. `O=[N+]([O-])c1cccc(/C=C/c2ccc3ccccc3n2)c1`: the growth is 77.8%. `CC(C)c1ccc(/C=N/N=C(N)N)cc1`: the growth is 48.4%.

As for `C=C(C)[C@@H]1CC[C@]2(C(=O)NCCCN)CC[C@]3(C)[C@H](CC[C@@H]4[C@@]5(C)CC[C@H](O)C(C)(C)[C@@H]5CC[C@]43C)[C@@H]12`, the growth was -53.8% [100 µM] (active). `Cc1ccc2c(c1)/C(=N\N=C/c1cn(C(C)C)c3ccccc13)C(=O)N2`: the growth was 34.7%. For `CC(=O)n1cc(C=O)c2ccccc21`, the growth was 93.5%. As for `O=C(N[C@@H]1CCCc2ccccc21)[C@H](CCC(=O)N1CCN(C2CCCCC2)CC1)N1C(=O)[C@@H](N2C(=O)OC[C@@H]2c2ccccc2)[C@H]1/C=C/c1ccccc1`, the growth was 12.1%. Turning to `CC(C)C1=NOC(=O)C1=Cc1cn(-c2cccnc2)nc1-c1ccccc1`, the growth was 94.1%.
